High-throughput results from PubChem.
A selection: hits, their analogues and other compounds. The true share with any hit is near 1.5%.
Casp7 inh = qHTS Assay for Allosteric/Competitive Inhibitors of Caspase-7. P55210. recombinant caspase-7, Ac-DEVD-AFC fluorescence rate. Potency, µM (series often up to 57.5 µM), for the others: at the top dose activity change, negative = inhibition, hits mostly inhibitors. 75,000 tested, 0.02% active; active means well fitted inhibition curve with a large enough effect in the main read-out, with a control signal flat, not every such curve was filed as active; further: potency means the concentration at half of the fitted maximal effect; % of control where 0% means no effect
Target sequence (P55210 24-198 limits assumed): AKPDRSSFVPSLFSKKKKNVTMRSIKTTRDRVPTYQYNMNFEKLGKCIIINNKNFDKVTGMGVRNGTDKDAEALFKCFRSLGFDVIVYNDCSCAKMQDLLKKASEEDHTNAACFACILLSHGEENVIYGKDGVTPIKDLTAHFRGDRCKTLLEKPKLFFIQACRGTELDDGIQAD
Target sequence (P55210 207-303 limits assumed): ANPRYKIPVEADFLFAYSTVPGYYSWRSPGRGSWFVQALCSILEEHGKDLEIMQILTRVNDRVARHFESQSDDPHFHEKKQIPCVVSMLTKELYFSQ
Caspase-1 inhib = qHTS Assay for Allosteric/Competitive Inhibitors of Caspase-1 | Caspase-1 enzyme, Ac-WEHD-AFC fluorogenic rate | Potency, µM (highest dose often 57.5 µM), without a hit: top-dose activity change, negative = inhibition, most hits filed as inhibitors | 75,000 tested, 0.03% active | AID 900, 2007;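 further: potency means the concentration at half of the fitted maximal effect; plate controls were vehicle for no effect and no substrate for full effect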
ALOX15 inhib = qHTS Assay for Inhibitors of 15-hLO (15-human lipoxygenase); Polyunsaturated fatty acid lipoxygenase ALOX15 (Homo sapiens), P16050; purified 15hLO-1, xylenol orange hydroperoxide absorbance; Potency, µM (series often up to 57.1 µM), inactives show top-dose activity change, negative = inhibition, hits mostly inhibitors; 74,000 tested, 1.4% active; AID 887, 2007; further: potency means the concentration at half of the fitted maximal effect; on the % scale 0 is the no-effect control and ±100 the full control effect; nearly all actives have a fitted effect of over 55% in size
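Compounds were preincubated 15 min at room temperature with 40 nM purified human enzyme (25 mM Hepes pH 7.5, 0.01% Triton X-100); 50 uM arachidonic acid reacted 6 min. Fe-xylenol orange detection, 30 min, absorbance ratio 573/405 nm.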
USP2a inh = qHTS Assay for Inhibitors of Ubiquitin-specific Protease USP2a; USP2a enzymatic assay, qHTS inhibition; Potency, µM (highest dose often 38.3 µM), without a hit: top-dose activity change, negative = inhibition, usual class: inhibitors; 60,000 tested, 0.1% active; Ubiquitin carboxyl-terminal hydrolase 2 (Homo sapiens), O75604; AID 927, 2007; further: potency means the concentration at half of the fitted maximal effect; nearly all actives have a fitted effect of over 60% in size
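Inhibition is measured in a cell-free coupled assay with 20 nM USP2 core, 20 nM Ub-PLA2 and 20 uM NBD C6-HPC, 2.5 h incubation. Activity normalized to NEM control.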
BRCT PPI green = qHTS Assay for Inhibitors of BRCT-Phosphoprotein Interaction (Green Fluorophore); BRCA1 BRCT-phosphopeptide binding, green fluorescence polarization; Potency, µM (series often up to 76.9 µM), without a hit: at the highest dose activity change, negative = inhibition, hits mostly inhibitors; 75,000 tested, 0.05% active;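 further: potency means the concentration at half of the fitted maximal effect; plate controls were peptide without protein for full effect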
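Fluorescence polarization: His-tagged BRCT (~35 kDa BRCA1 C-terminus, 250 nM) bound to 100 nM fluorescein-labeled phosphorylated 10-aa BACH1 peptide, pH 7.3 phosphate buffer with DTT and Tween 20. Compounds incubated 12 min at room temperature; inhibition read as lowered polarization.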
BRCT inh red = qHTS Assay for Inhibitors of BRCT-Phosphoprotein Interaction (Red Fluorophore); Breast cancer type 1 susceptibility protein (Homo sapiens), P38398; BRCT-phosphopeptide binding, red fluorescence polarization; Potency, µM (top dose mostly 76.9 µM), for inactives: at the top dose activity change, negative = inhibition, hits mostly inhibitors; 75,000 tested, 0.03% active; AID 892, 2007; further: on the % scale 0 is the no-effect control and ±100 the full control effect
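Fluorescence polarization: 100 nM His-tagged BRCA1 BRCT with 100 nM TAMRA-labelled phospho-BACH1 decapeptide, phosphate buffer pH 7.3 with 150 mM NaCl, DTT, 0.01% Tween 20; 12 min RT. Binding inhibition seen as FP decrease.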
Numbers without * were called inactive; / = not tested or not shown; [ ] = remark or other dose. Unless noted, the call rests on the fitted dose curve; in most records, active means well fitted curve in the direction sought with a large enough effect; inconclusive means small, poorly fitted or top-dose-only effect, or another doubt; inactive means no such curve, though single readings can be large; an effect the other way counts as inactive or inconclusive.

SMILES	Casp7 inh	Caspase-1 inhib	ALOX15 inhib	USP2a inh	BRCT PPI green	BRCT inh red
CCC(=O)/C=C/C1C(C)=CCCC1(C)C (configuration not stated)	0%	1%	25µM*	/	-1%	1%
COc1c(O)cccc1O	2%	2%	2%	0%	-2%[3.08 µM]	-2%
Cc1cccc(-n2c(SCc3cc(=O)n4ccsc4n3)nc3ccccc32)c1	-8%	-9%	13µM*	33%	3%	0%
Cc1nc2scc(-c3ccccc3)c2c(=O)n1N	-1%	-2%	-10%	-5%	1%	-1%
CCCCCCC1=Cc2cc(OC)c(OC)cc2C(C(C(C)=O)C(=O)OC)O1 (configuration not stated)	-4%[11.5 µM]	-2%[11.5 µM]	2%[11.4 µM]	/	-1%[15.4 µM]	-1%[15.4 µM]
